Drawing on PubChem BioAssay (Tox21), this text covers Potency and outcome for 7 compounds.

Structures are written as SMILES. A number with no mark means an inactive call. Results filed as inconclusive are left out. Calls of active or inactive are those of the source. Unless noted, calls come from the whole dose curve; as a rule, active = well fitted curve in the direction sought with a large enough effect in the repeat runs; inconclusive = weak or mixed curves; inactive = no such curve, though single readings can be large; an effect the other way counts as inactive or inconclusive.

Assay [1] in a line: A CellTox Green Cytotoxicity Assay to monitor cytotoxicity in HEK293 cells - 8 hour (AID 1224884). Note: nearly all actives have a fitted effect of over 35% in size. Note: potency is the fitted concentration of half-maximal effect. The gist of the method: (§1)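 Seeding of HEK293 cells together with cytotoxicity dye preceded a 5 h incubation at 37 C/5% CO2. Test compounds in DMSO were then added and fluorescence monitored across 40 h.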
Assay [2] is described as follows: qHTS RealTime-Glo MT Cell Viability Assay in HepG2 cells - 16 hour (AID 1224885). Note: nearly all actives have a fitted effect of over 50% in size. Note: potency is the fitted concentration of half-maximal effect. The method, boiled down: (§2)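 Cells + NanoLuc/prosubstrate dispensed (600 cells/well) → 5 h at 37 C/5% CO2 → compounds in DMSO transferred → 40 h incubation at 37 C, luminescence read at 0, 8, 16, 24, 32, 40 h.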
In general terms: In qHTS, concentration-response curves come from the screen itself.

Assay [3] can be described thus: qHTS RealTime-Glo MT Cell Viability Assay in HEK293 cells - 8 hour (AID 1224887). Note: nearly all actives have a fitted effect of over 50% in size. Note: potency is the fitted concentration of half-maximal effect. The method, boiled down: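 Tox21 screen in HEK293 using RealTime-Glo MT chemistry, with cells and reagent co-dispensed. Luminescence proportional to viable cell number was captured at intervals during 40 h compound exposure at 37 C.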
A short description of assay [4]: A CellTox Green Cytotoxicity Assay to monitor cytotoxicity in HEK293 cells - 16 hour (AID 1224888). Note: nearly all actives have a fitted effect of over 35% in size. Note: potency is the fitted concentration of half-maximal effect. The method, boiled down:
as §1

Assay [5] in a line: A CellTox Green Cytotoxicity Assay to monitor cytotoxicity in HepG2 cells - 8 hour (AID 1224890). Note: nearly all actives have a fitted effect of over 45% in size. Note: potency is the fitted concentration of half-maximal effect. The method, boiled down: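 Nonlytic assay: viable cells exclude the dye, so fluorescence scales with cell death. HepG2 at 600 cells/well, compounds added after 5 h, signal read across 40 h.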
A short description of assay [6]: qHTS assay to identify small molecule antagonists of the estrogen receptor alpha (ER-alpha) signaling pathway using the BG1 cell line in the presence of 0.1 nM 17-beta-estradiol - cell viability counter screen (AID 1259241). Note: nearly all actives have a fitted effect of over 40% in size. Note: potency is the fitted concentration of half-maximal effect. The gist of the method:
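VM7Luc4E2 cells (endogenous full-length ER-alpha, 4xERE-luciferase), cultured 5 days in charcoal-stripped serum, exposed to compounds with 0.1 nM 17beta-estradiol (final) for 22 hr at 37C. Viability read in same wells as live-cell protease fluorescence after 30 min.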

Assay [7] has as its target Androgen receptor (Homo sapiens) (UniProt P10275). The assay can be described thus: qHTS assay to identify small molecule antagonists of the androgen receptor (AR) signaling pathway using the MDA cell line in the presence of 0.5 nM R1881 (AID 1259243). Note: nearly all actives have a fitted effect of over 50% in size. Note: potency is the fitted concentration of half-maximal effect. The gist of the method: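 We exposed MDA-kb2 cells to compounds under 0.5 nM R1881 stimulation for 16 hr at 37C and quantified MMTV-driven luciferase by luminescence.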

The nature of assay [8]: qHTS assay to identify small molecule HDAC inhibitors (AID 1259364).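 Note: wild-type HCT-116 cells with endogenous class I/II HDAC activity; top concentration of the series differs between compounds; nearly all actives have a fitted effect of over 45% in size.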 The method, boiled down:
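Relative class I and II HDAC activity is taken from the luminogenic signal in HCT-116 cells, with compound exposure 2 hr and reagent development 30 min at room temperature.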

Assay [9] can be described thus: qHTS assay to identify small molecule HDAC inhibitors - cell viability counter screen (AID 1259365). Note: nearly all actives have a fitted effect of over 50% in size. Note: potency is the fitted concentration of half-maximal effect. The method, boiled down:
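Wild-type HCT-116 cells, 1,500/well, cultured overnight, then compound-treated 2 h at 37 C. Viability measured as ATP luminescence with CellTiter-Glo after 30 min at room temperature.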

The nature of assay [10]: qHTS assay to identify small molecule antagonists of the sonic hedgehog signaling (Shh) pathway - cell viability counter screen (AID 1259367). Note: nearly all actives have a fitted effect of over 55% in size. Note: potency is the fitted concentration of half-maximal effect. The method, boiled down: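 NIH/3T3-derived Gli1-Luc reporter cells (2,000 per well) rested 4 hr at 37 C, then received DMSO compounds plus conditioned medium. After 23 hr of treatment, CellTiter-Fluor was added for 1 hr at 37C and fluorescence read.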

Assay [11] can be described thus: qHTS assay to identify small molecule agonists of the sonic hedgehog signaling (Shh) pathway (AID 1259368; calls by dose curve;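 note: NIH/3T3-derived 3T3Gli1-Luc cells carrying a stable Gli1-driven firefly luciferase reporter; series mostly up to about 92 µM; nearly all actives have a fitted effect of over 15% in size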). The method, boiled down: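 Mouse fibroblast (NIH/3T3) reporter cells with stably integrated Gli1-Luc were treated 24 hr with compound; firefly luciferase luminescence served as the read-out.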
Assay [12] in a line: qHTS assay to identify small molecule antagonists of the sonic hedgehog signaling (Shh) pathway (AID 1259369; calls by dose curve; note: nearly all actives have a fitted effect of over 45% in size; note: potency is the fitted concentration of half-maximal effect). The gist of the method: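 Conditioned medium drives Shh signalling in 3T3Gli1-Luc cells; compounds in DMSO co-applied, 24hr at 37 C, then luciferase luminescence.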
Assay [13] can be described thus: qHTS RealTime-Glo MT Cell Viability Assay in HepG2 cells - 0 hour (AID 1224889). Note: nearly all actives have a fitted effect of over 50% in size. The method, boiled down: as §2
Assay [14] is described as follows: qHTS assay to identify small molecule antagonists of the androgen receptor (AR) signaling pathway using the MDA cell line in the presence of 0.5 nM R1881 - cell viability counter screen (AID 1259242). Note: nearly all actives have a fitted effect of over 45% in size. Note: potency is the fitted concentration of half-maximal effect. The method, boiled down: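 R1881 at 0.5 nM final stimulated MDA-kb2 cells during 16 hr compound treatment at 37C. Cytotoxicity read: CellTiter-Fluor fluorescence after 30 min.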

Assay [15] has as its target Estrogen receptor (Homo sapiens) (UniProt P03372). Kind of assay: qHTS assay to identify small molecule antagonists of the estrogen receptor alpha (ER-alpha) signaling pathway using the BG1 cell line in the presence of 0.1 nM 17-beta-estradiol (AID 1259244). Note: nearly all actives have a fitted effect of over 50% in size. Note: potency is the fitted concentration of half-maximal effect. The gist of the method:
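VM7Luc4E2; 4xERE-luciferase; 0.1 nM E2 final; 22 h co-incubation, 37C; ONE-Glo luminescence after 30 min at room temperature.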

Assay [16] can be described thus: qHTS assay to identify small molecule agonists of the sonic hedgehog signaling (Shh) pathway - cell viability counter screen (AID 1259366). Note: nearly all actives have a fitted effect of over 50% in size. Note: potency is the fitted concentration of half-maximal effect. The method, boiled down: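 NIH/3T3-derived Gli1-Luc reporter cells, 2,000 per well, received compound after 4 h and were treated about 23 h at 37C. Viability measured in the same wells by CellTiter-Fluor fluorescence after 1 h.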

Assay [17] addresses Estrogen receptor beta (Homo sapiens) (UniProt Q92731). The assay can be described thus: qHTS assay to identify small molecule agonists of the estrogen receptor beta (ER-beta) signaling pathway (AID 1259377; active = well fitted activation curve with a large enough effect in the signal ratio in the repeat runs, not every such curve was filed as active; the % refers to the signal ratio). The gist of the method:
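ER-beta-UAS-bla HEK293T cells in medium with 2% charcoal-stripped FBS were exposed to compounds for 16 h at 37C. Beta-lactamase reporter activity was read as fluorescence after 2 h with LiveBLAzer B/G FRET substrate at room temperature.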

The target is the same in assay [18]. The assay can be described thus: qHTS assay to identify small molecule antagonists of the estrogen receptor beta (ER-beta) signaling pathway (AID 1259378; active = well fitted inhibition curve with a large enough effect in the signal ratio in the repeat runs, not every such curve was filed as active; the % refers to the signal ratio; note: potency is the fitted concentration of half-maximal effect). The method, boiled down:
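ER-beta-UAS-bla HEK293T (GripTite) cells in 2% charcoal-stripped FBS medium were preincubated 6 hr at 37C, dosed with compound, then stimulated with 1 nM E2 (final) for 16 hr; beta-lactamase reporter read by B/G FRET fluorescence after 2 hr substrate loading.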

A short description of assay [19]: qHTS assay to identify small molecule phospholipidosis (PLD) inducers (AID 1259344; active = well fitted curve in the direction sought with a large enough effect; an effect the other way counts as inactive or inconclusive). The gist of the method: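 HepG2 cells on collagen I, attached 4 h at 37 C, were co-treated with compound and LipidTOX Red dye for 24 h at 37 C, then fixed with paraformaldehyde plus Hoechst 33342 and imaged by high-content microscopy for phospholipid accumulation.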
Assay [20] can be described thus: qHTS RealTime-Glo MT Cell Viability Assay in HEK293 cells - 24 hour (AID 1224886). The gist of the method:
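Tox21 10K qHTS, HEK293, 600 cells/well, RealTime-Glo reagent co-dispensed with cells; 5 h preincubation, compound by pintool, 37 C, luminescence at 0–40 h.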

Estrogen receptor (Homo sapiens), sequence (P03372 whole entry, looked up): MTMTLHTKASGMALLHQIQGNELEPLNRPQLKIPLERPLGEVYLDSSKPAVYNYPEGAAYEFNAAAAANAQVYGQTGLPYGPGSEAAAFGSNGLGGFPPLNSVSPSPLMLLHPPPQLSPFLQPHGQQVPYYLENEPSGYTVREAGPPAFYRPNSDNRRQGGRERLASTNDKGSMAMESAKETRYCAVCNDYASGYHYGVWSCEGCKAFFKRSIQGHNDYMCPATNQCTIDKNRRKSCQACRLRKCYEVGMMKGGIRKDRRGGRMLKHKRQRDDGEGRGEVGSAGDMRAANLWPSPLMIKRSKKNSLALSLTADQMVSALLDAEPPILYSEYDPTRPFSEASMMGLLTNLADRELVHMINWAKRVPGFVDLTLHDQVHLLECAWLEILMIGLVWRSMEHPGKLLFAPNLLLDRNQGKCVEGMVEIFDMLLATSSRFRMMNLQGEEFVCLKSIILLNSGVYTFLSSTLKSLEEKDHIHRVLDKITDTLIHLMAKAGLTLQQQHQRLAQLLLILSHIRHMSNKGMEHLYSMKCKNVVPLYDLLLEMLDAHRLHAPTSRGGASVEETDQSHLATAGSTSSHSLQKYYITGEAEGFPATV
Estrogen receptor beta (Homo sapiens), sequence (Q92731 whole entry, looked up): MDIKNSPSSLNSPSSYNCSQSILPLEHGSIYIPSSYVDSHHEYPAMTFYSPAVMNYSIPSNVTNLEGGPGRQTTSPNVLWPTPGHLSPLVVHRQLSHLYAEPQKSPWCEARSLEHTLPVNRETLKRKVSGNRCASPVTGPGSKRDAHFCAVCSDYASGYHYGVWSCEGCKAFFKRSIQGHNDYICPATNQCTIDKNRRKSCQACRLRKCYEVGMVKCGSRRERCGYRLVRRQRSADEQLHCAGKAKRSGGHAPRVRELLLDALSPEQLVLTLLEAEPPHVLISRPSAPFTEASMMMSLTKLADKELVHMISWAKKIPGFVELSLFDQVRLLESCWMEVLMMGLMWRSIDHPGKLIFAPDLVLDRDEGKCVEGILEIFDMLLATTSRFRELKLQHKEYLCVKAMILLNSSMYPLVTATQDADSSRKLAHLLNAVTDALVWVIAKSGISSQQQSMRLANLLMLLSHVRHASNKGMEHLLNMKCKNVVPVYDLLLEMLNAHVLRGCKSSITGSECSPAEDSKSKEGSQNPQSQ
Androgen receptor (Homo sapiens), sequence (P10275 whole entry, looked up): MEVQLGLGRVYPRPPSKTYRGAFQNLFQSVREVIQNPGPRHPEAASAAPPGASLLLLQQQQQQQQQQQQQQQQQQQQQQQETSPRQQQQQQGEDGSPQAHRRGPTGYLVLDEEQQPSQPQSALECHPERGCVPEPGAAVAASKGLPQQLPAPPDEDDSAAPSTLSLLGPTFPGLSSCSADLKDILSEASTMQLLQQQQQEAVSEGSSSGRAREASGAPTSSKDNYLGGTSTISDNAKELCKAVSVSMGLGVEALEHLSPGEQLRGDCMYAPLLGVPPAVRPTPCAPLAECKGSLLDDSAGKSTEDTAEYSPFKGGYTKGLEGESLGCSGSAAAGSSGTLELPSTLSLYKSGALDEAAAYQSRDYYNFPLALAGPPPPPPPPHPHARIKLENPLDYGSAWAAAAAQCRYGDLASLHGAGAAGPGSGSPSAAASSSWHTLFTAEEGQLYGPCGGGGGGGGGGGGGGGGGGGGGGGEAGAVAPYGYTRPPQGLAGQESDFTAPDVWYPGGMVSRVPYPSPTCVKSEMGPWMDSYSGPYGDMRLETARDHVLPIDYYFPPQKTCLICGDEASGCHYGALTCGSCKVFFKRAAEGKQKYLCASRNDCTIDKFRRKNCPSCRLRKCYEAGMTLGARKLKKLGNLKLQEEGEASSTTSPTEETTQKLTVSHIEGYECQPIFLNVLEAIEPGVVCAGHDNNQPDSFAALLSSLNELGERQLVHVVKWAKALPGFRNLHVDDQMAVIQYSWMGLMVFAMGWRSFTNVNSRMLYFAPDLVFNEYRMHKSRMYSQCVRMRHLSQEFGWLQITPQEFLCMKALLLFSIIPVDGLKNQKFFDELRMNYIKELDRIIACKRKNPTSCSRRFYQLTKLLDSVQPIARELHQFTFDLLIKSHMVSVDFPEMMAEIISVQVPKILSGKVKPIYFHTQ

`CN(C[C@@H](CC[N+]12CCC(C3CCCCC3)(CC1)CC2)c1ccc(Cl)c(Cl)c1)C(=O)c1cc(C(F)(F)F)cc(C(F)(F)F)c1`: the Potency in [1] is 43.6 µM (active); in [2], 21.9 µM (active); in assay [3] it was 3.47 µM (active); in [4], 24.5 µM (active); in [5], 38.9 µM (active); in [6], 54.5 µM (active). The Potency in assay [7] is 68.6 µM (active); in [9], 12.2 µM (active). In addition, the Potency entry in assay [8], in [10], in assay [11] and in assay [12] was “inactive” throughout.
As for `O=C1CCC(=O)N1`, the Potency result in [1], in assay [2], in assay [4], in [13], in assay [5] and in assay [6] was “inactive” each time. Besides, the Potency result in assay [14], in [7], in assay [15], in assay [8], in [16] and in [10] was “inactive” each time. Besides, the Potency result in [11], in [12] and in assay [18] was “inactive” in each case. Besides, the compound was called inactive in assay [17].
On to `O=[N+]([O-])c1ccc(O)c2ncccc12`, for which the Potency entry in assay [1], in assay [2], in assay [3], in assay [4], in assay [13] and in assay [19] was “inactive” in each case. For the same compound, the Potency result in [8], in assay [9] and in assay [11] was “inactive” throughout. Besides, the Potency in [14] was 9.44 µM (active); in [16], 1.88 µM (active); in assay [12], 0.531 µM (active); in [18] it was 5.96 µM (active). In addition, in assay [17], the result was inactive.
Consider `CCc1cccc(C)c1N(C(=O)C(=O)O)C(C)COC` (stereo not given), for which the Potency entry in [1], in assay [20], in assay [3], in assay [4], in [13] and in [5] was “inactive” in each case. Also, the Potency entry in assay [6], in [14], in [7], in assay [15], in assay [8] and in assay [9] was “inactive” each time. Moreover, the Potency result in assay [16], in [10], in assay [11] and in [12] was “inactive” each time.
Consider `CCNc1nc(NC(C)(C)C)nc(OC)n1`, for which the Potency entry in assay [1], in assay [2], in assay [3], in assay [4], in [13] and in [5] was “inactive” throughout. Moreover, the Potency entry in [6], in [14], in assay [15], in assay [8], in assay [9] and in assay [16] was “inactive” each time. In addition, the Potency result in assay [10], in assay [11] and in assay [18] was “inactive” in each case. For the same compound, the compound was called inactive in assay [17].
For `CCN(CC)c1ccc2c(c1)Oc1cc(N(CC)CC)ccc1C21OC(=O)c2ccccc21`, the Potency in [1] is 23.9 µM (active); in assay [4], 21.3 µM (active); in [5], 23.9 µM (active); in [6], 5.96 µM (active); in assay [14], 10.6 µM (active); in [16] it was 3.76 µM (active). The Potency in assay [10] was 3.35 µM (active). Moreover, the Potency entry in assay [2], in assay [3], in assay [13], in assay [15], in assay [8] and in assay [11] was “inactive” each time.
With `CN[C@H]1CC[C@@H](c2ccc(Cl)c(Cl)c2)c2ccc(S(N)(=O)=O)cc21`, the Potency in assay [1] is 54.9 µM (active); in [2] it was 43.6 µM (active); in [3] it was 38.9 µM (active); in assay [4], 24.5 µM (active); in assay [7] it was 30.6 µM (active); in assay [15], 61.1 µM (active). In addition, the Potency in assay [10] was 61.1 µM (active); in [12] it was 3.06 µM (active); in assay [18], 24.3 µM (active). For the same compound, the Potency entry in assay [6], in assay [8], in [9] and in assay [11] was “inactive” each time.
